About 83,000 compounds went through this panel and 20% of them were active in at least one assay; those are over-represented in the sample as a whole.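 Results are percent growth after 48 hours of single-concentration exposure. 100 means growth as in untreated cells, lower positive values show inhibition; negative values down to -100 show cell death.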 Unmarked numbers belong to inactive results. Calls of active or inactive are those of the source. The calls were made as follows: active = growth percent below 10; inactive = the rest.
What follows are compounds tested on HL-60(TB) leukemia (assay: NCI-60 one-dose screen, 48 h (100 = growth as untreated, 0 = no growth, -100 = all killed)). Conditions: 10 µM unless noted.

SMILES | growth
NCCNc1nc2ccccc2c2c(=O)c3cc(F)ccc3sc12 | 62.8%
Cc1c(C)c2c(c(C)c1NC(=O)CCCCCCC(=O)O)CCC(C)(CCCC(C)CCCC(C)CCCC(C)C)O2 (configuration not stated) | 75.1%
Oc1ccc(-c2nc3ccc4[nH]ncc4c3c3c2CCCC3)c(F)c1 | 0.236% (active)
CC1(C)CC[C@]2(C(=O)NCC#CCN3CCOCC3)CC[C@]3(C)C(=CC[C@@H]4[C@@]5(C)Cc6c([nH]c7ccccc67)C(C)(C)[C@@H]5CC[C@]43C)[C@@H]2C1 | 62.7%
COC(=O)c1nc(=S)[nH]c(C(=O)OC)c1C(=O)c1ccc(OC)cc1 | 107%
C#Cc1cccc(Nc2ncnc3ccc(-c4cnc(Cl)c(NS(C)(=O)=O)c4)cc23)c1 | -5.77% (active)
COc1ccc2c(=O)c(OC)c(-c3cc(OC)c(OC)c(OC)c3)oc2c1 | 85.1%
O=S(=O)(NCCCNc1cc(-c2cn(-c3ccccc3)nc2-c2ccccc2)ccn1)c1ccc(C(F)(F)F)cc1 | 39.1%
COC(=O)OC1C(O[C@H]2C[C@H]3[C@@H]4CC=C5C[C@@H](O)CC[C@]5(C)[C@H]4CC[C@]3(C)[C@H]2[C@H](C)C(=O)CCC(C)C)OCC(O)C1OC1OCC(O)C(O)C1OC(=O)c1ccc(OC)cc1 (some centres not stated) | -22.3% (active)
CC(C)C1=CC2=C(C=O)C[C@@H]3[C@](C)(CCC[C@@]3(C)C(=O)OCC#CCN3CCCC3)[C@H]2CC1 | 54.5%
Cc1cc(C)on1 | 76.3%
CSc1nc(-c2ccco2)c2c(N)[nH]nc2n1 | 82.9%

— PubChem BioAssay (NCI)
